# Data: PubChem BioAssay (EPA / NIEHS)
# Calls of active or inactive are those of the source. How the source made its calls: active means hit-call score of the fitted dose curve at least 0.9, where 1 is the maximum; inactive means score below 0.9.
# Columns and labels:
# [1] = ATG_GRE_CIS: Attagene CIS-FACTORIAL HepG2 Assay for human Glucocorticoid Response Elements (GRE) (AID 2282947); conditions: HepG2 GRE cis-reporter, Attagene multiplex mRNA; actives raise or lower the signal
# Summary of the method: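 Cells (HepG2) bearing transfected cis-promoter reporter transcription units were treated with chemical for 24 hours. Reporter mRNA was measured via RT-PCR with capillary electrophoresis, and activity was fitted in both directions relative to DMSO.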
# [2] = ATG_M_32_CIS: Attagene CIS-FACTORIAL HepG2 Assay for M32 Transcription Factor (Internal Marker) (AID 2282949); conditions: HepG2 Attagene cis-factorial M32 reporter, mRNA; actives raise or lower the signal;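 further: background control marker of the multiplexed CIS panel rather than a real target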
# Summary of the method: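 HepG2 transfectants (cis-regulated reporter transcription units) dosed 24 h. Reporter mRNA by RT-PCR plus CE, analysed as gain or loss relative to DMSO.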
# [3] = ATG_M_06_CIS: Attagene CIS-FACTORIAL HepG2 Assay for M06 Transcription Factor (Internal Marker) (AID 2282950); conditions: HepG2 Attagene CIS-FACTORIAL M06 internal marker reporter; actives raise or lower the signal
# Summary of the method: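 Cells (HepG2, transiently carrying cis-driven reporter units) receive chemical for 24 h before RNA isolation. Reporter cDNA is PCR-amplified, FAM-labelled by primer extension, HpaI-digested and sized on a capillary analyser.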
# [4] = biological target: Hypoxia-inducible factor 1-alpha (Homo sapiens) (UniProt Q16665); assay: ATG_HIF1a_CIS: Attagene CIS-FACTORIAL HepG2 Assay for human Hypoxia Inducible Factor 1 (HIF1A) (AID 2282951); conditions: HepG2 Attagene cis-factorial HIF1a reporter transcription; actives raise or lower the signal
# Chain of Hypoxia-inducible factor 1-alpha (Homo sapiens) (Q16665 whole entry, looked up): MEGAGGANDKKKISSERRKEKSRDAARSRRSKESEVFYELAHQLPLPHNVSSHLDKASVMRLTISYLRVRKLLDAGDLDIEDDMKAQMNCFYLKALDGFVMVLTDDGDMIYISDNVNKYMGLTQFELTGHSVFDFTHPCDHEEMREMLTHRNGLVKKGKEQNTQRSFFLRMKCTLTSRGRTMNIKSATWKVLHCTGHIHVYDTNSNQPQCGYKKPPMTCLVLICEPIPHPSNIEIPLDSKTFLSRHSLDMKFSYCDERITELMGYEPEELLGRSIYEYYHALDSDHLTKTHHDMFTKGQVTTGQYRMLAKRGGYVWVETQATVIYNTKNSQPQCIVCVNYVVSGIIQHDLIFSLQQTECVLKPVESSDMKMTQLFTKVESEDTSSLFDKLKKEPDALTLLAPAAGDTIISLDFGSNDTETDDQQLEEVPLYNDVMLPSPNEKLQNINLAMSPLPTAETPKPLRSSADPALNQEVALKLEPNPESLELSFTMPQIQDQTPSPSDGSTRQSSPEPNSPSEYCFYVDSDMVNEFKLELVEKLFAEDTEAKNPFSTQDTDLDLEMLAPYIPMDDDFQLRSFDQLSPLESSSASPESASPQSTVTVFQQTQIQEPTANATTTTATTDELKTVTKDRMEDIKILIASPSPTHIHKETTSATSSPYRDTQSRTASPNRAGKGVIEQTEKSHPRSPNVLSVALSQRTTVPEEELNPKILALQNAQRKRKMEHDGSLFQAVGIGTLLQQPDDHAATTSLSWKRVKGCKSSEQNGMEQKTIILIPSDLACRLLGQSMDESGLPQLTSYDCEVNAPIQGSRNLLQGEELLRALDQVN
# Summary of the method: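 Endogenous-TF cis reporter readout, human HepG2 cells, 24 h incubation; mRNA detected via RT-PCR and capillary electrophoresis fluorescence; DMSO-normalised bidirectional fitting.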
# [5] = biological target: Hepatocyte nuclear factor 6 (Homo sapiens) (UniProt Q9UBC0); assay: ATG_HNF6_CIS: Attagene CIS-FACTORIAL HepG2 Assay for human Hepatocyte Nuclear Factor 6 (HNF6) (AID 2282952); conditions: HepG2 Attagene cis-factorial HNF6 reporter transcription; actives raise or lower the signal
# Chain of Hepatocyte nuclear factor 6 (Homo sapiens) (Q9UBC0 whole entry, looked up, the tested form may be a part): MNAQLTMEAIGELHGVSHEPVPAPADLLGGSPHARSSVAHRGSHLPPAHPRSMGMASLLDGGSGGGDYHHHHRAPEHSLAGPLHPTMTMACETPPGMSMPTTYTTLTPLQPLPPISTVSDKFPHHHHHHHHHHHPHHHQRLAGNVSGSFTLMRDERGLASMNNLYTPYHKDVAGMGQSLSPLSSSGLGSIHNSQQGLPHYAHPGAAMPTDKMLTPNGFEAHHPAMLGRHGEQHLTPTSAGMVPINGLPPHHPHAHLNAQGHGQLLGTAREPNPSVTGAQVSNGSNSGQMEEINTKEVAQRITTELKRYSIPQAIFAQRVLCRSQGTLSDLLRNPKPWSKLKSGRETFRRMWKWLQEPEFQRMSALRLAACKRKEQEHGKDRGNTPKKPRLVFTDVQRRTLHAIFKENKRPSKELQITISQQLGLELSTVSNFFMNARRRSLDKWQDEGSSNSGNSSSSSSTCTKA
# Summary of the method: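 Readout: fluorescent reporter-transcript fragments resolved by capillary electrophoresis after RT-PCR, reflecting endogenous factor activity in transfected HepG2. Exposure 24 h. Gain or loss of signal fitted bidirectionally against DMSO.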
# [6] = biological target: Heat shock factor protein 1 (Homo sapiens) (UniProt Q00613); assay: ATG_HSE_CIS: Attagene CIS-FACTORIAL HepG2 Assay for human Heat Shock Transcription Factor 1 (HSE) (AID 2282953); conditions: HepG2 HSE cis-reporter, Attagene RNA transcription; actives raise or lower the signal
# Chain of Heat shock factor protein 1 (Homo sapiens) (Q00613 whole entry, looked up): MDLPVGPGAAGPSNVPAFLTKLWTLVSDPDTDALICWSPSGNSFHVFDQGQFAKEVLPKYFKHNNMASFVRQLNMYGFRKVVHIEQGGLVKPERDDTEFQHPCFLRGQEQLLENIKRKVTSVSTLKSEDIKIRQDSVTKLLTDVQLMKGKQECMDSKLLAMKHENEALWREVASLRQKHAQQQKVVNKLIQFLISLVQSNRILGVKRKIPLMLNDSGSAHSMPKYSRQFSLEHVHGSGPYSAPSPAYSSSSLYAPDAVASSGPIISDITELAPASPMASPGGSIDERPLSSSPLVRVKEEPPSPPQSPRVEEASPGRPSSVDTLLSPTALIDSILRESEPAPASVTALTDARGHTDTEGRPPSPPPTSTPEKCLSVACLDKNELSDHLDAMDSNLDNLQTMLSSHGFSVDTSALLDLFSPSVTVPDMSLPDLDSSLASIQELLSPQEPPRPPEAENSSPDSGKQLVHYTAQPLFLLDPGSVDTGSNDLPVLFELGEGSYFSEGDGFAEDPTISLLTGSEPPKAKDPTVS
# Summary of the method: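 Liver-derived HepG2 cells carry transiently introduced multiple reporter units governed by cis promoters. Reporter RNA measured 24 h post-dose through reverse transcription, PCR amplification, fluorescent labelling and capillary electrophoresis, normalised to DMSO.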
# [7] = ATG_MRE_CIS: Attagene CIS-FACTORIAL HepG2 Assay for human Metal Responsive Element (MRE) (AID 2282954); conditions: HepG2 MRE cis-reporter transcription, Attagene multiplex; actives raise or lower the signal
# Summary of the method: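 Cells were transfected with cis-promoter reporter transcription units, then dosed for 24 h. RNA was reverse-transcribed, amplified, fluorescently labelled and resolved by capillary electrophoresis, and activity was fitted in both directions relative to DMSO.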
# [8] = ATG_PBREM_CIS: Attagene CIS-FACTORIAL HepG2 Assay for human Phenobarbital-responsive Enhancer Module (PBREM) (AID 2282955); conditions: HepG2 PBREM cis-reporter, Attagene multiplexed transcription; actives raise or lower the signal
# Summary of the method: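 Readout: reporter mRNA, fluorescent RT-PCR fragments separated by capillary electrophoresis. System: HepG2 transiently transfected with cis-regulated reporter units. Exposure: 24 h. Analysis: bidirectional, DMSO baseline.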
# [9] = biological target: Paired box protein Pax-6 (Homo sapiens) (UniProt P26367); assay: ATG_Pax6_CIS: Attagene CIS-FACTORIAL HepG2 Assay for human Paired Box 6 (PAX6) (AID 2282956); conditions: HepG2 CIS-FACTORIAL PAX6 reporter transcription, RNA readout; actives raise or lower the signal
# Chain of Paired box protein Pax-6 (Homo sapiens) (P26367 whole entry, looked up): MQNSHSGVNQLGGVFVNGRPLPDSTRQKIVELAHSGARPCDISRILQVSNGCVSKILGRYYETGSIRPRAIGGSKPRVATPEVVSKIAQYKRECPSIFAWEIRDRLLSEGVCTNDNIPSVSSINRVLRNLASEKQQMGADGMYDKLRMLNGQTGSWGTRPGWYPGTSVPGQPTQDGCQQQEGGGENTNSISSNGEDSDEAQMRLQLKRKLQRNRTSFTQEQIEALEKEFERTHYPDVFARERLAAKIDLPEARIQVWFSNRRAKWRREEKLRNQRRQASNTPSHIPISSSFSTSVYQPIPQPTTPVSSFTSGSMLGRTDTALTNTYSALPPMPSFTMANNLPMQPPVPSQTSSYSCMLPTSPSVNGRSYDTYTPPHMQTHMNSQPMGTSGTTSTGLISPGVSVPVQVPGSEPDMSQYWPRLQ
# Summary of the method: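 Values derive from bidirectional curve fitting of reporter mRNA signal relative to DMSO. HepG2 cells bearing transfected cis-regulated MRTUs were exposed for 24 h; transcripts were read by RT-PCR and capillary electrophoresis.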
# [10] = ATG_PXRE_CIS: Attagene CIS-FACTORIAL HepG2 Assay for human Pregnane X Receptor Element (PXRE) (AID 2282957); conditions: HepG2 Attagene CIS-FACTORIAL PXRE reporter, mRNA; actives raise or lower the signal
# Summary of the method: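 Read-out: fluorescence of reporter-specific RT-PCR products resolved by capillary electrophoresis, fitted bidirectionally relative to DMSO. Human HepG2 liver cells carried transfected cis-promoter reporter units and were exposed to chemicals for 24 h.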
# [11] = ATG_RORE_CIS: Attagene CIS-FACTORIAL HepG2 Assay for human RAR-related Orphan Receptor Element (RORE) (AID 2282959); conditions: HepG2 Attagene cis-factorial RORE reporter, mRNA; actives raise or lower the signal
# Summary of the method: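 Measured here: transcript induction of a cis-regulated reporter in HepG2 cells transiently transfected via FuGene 6. After 24 h, RNA was processed by RT-PCR and fluorescent capillary electrophoresis; DMSO defined baseline activity.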
# [12] = biological target: Transcription factor Sp1 (Homo sapiens) (UniProt P08047); assay: ATG_Sp1_CIS: Attagene CIS-FACTORIAL HepG2 Assay for human Specificity Protein 1 (Sp1) (AID 2282961); conditions: HepG2 Sp1 cis-reporter transcription, actives raise or lower the signal
# Chain of Transcription factor Sp1 (Homo sapiens) (P08047 whole entry, looked up): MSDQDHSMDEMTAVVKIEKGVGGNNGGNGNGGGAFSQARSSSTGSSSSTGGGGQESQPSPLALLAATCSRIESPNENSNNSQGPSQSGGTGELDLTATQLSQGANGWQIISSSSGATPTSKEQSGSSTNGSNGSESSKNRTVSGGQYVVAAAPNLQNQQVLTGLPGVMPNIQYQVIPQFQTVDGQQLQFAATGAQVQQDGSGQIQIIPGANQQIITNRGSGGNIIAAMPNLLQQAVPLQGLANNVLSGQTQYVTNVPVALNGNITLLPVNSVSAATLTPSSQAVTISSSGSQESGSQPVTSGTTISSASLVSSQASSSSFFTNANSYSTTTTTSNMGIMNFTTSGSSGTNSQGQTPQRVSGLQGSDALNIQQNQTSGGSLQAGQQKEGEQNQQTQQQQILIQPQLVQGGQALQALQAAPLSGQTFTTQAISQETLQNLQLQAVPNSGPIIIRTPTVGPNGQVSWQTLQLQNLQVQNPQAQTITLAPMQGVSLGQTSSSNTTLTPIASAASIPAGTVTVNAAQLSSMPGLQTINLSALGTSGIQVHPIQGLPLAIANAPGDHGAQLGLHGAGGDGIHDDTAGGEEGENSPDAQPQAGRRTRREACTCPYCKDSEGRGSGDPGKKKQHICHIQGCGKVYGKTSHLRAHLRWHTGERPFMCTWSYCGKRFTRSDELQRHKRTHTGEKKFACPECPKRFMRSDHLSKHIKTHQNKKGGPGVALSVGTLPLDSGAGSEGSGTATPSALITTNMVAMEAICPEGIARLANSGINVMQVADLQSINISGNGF
# Summary of the method: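 After transient transfection of HepG2 cells with cis-promoter reporter units and 24 h chemical treatment, reporter transcripts were quantified by RT-PCR and capillary electrophoresis fluorescence. Gain- and loss-of-signal fitted against DMSO.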
# [13] = ATG_SREBP_CIS: Attagene CIS-FACTORIAL HepG2 Assay for human Sterol Regulatory Element Binding (SREBP) (AID 2282962); conditions: HepG2 Attagene cis-factorial SREBP reporter, mRNA; actives raise or lower the signal
# Summary of the method: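 Values derive from bidirectional curve fitting with DMSO as baseline. The underlying measurement is reporter mRNA from cis-element-regulated units in transiently transfected HepG2, quantified by RT-PCR and capillary electrophoresis after 24 h exposure.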
# [14] = biological target: Signal transducer and activator of transcription 3 (Homo sapiens) (UniProt P40763); assay: ATG_STAT3_CIS: Attagene CIS-FACTORIAL HepG2 Assay for human Signal Transducer and Activator of Transcription 3 (STAT3) (AID 2282963); conditions: HepG2, Attagene cis-factorial STAT3 reporter transcription; actives raise or lower the signal
# Chain of Signal transducer and activator of transcription 3 (Homo sapiens) (P40763 whole entry, looked up): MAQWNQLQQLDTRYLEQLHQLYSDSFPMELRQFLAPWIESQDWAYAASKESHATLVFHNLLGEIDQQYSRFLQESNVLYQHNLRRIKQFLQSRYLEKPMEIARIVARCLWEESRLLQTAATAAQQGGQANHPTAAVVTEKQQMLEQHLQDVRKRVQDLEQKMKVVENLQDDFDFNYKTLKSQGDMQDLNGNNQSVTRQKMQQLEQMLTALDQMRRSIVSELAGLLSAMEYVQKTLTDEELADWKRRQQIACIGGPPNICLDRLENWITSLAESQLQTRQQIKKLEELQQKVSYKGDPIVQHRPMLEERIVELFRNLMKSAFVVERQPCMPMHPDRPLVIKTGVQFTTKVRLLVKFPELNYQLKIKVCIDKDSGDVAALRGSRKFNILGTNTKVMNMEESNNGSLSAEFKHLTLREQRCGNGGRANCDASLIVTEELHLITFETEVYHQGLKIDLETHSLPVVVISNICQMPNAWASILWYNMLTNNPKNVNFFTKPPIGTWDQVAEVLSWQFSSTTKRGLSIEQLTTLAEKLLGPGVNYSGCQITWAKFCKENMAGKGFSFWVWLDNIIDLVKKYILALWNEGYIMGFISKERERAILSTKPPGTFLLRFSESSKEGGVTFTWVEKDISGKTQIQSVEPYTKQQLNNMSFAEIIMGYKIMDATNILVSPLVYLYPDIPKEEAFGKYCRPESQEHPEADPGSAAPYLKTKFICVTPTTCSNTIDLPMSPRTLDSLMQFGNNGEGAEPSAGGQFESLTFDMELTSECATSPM
# Summary of the method: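 HepG2, MRTU-transfected, 24 h dosing. RNA → RT → PCR → FAM label → HpaI → CE. Bidirectional fit vs DMSO.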
# [15] = ATG_TA_CIS: Attagene CIS-FACTORIAL HepG2 Assay for human TA Basal Promoter (AID 2282964); conditions: HepG2 Attagene CIS-factorial TA basal promoter reporter; actives raise or lower the signal
# Summary of the method: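 Background internal-marker endpoint from a 52-component HepG2 cis-reporter panel. Cells treated 24 h; reporter transcripts quantified via RT-PCR and CE fluorescence against DMSO baseline.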
# [16] = ATG_TCF_b_cat_CIS: Attagene CIS-FACTORIAL HepG2 Assay for human T-Cell-Factor with beta-catenin (TCF/b-cat) (AID 2282965); conditions: HepG2 TCF/beta-catenin cis-reporter transcription, actives raise or lower the signal
# Summary of the method: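 In this cis-format system, transfected HepG2 cells report endogenous transcription factor activity. Readout after 24 h exposure is reporter transcript abundance from RT-PCR and capillary electrophoresis, analysed for gain or loss of signal versus DMSO.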
# [17] = ATG_ISRE_CIS: Attagene CIS-FACTORIAL HepG2 Assay for human Interferon Regulatory Factor 1 (IRF1) binding to an Interferon-Stimulated Response Element (ISRE) (AID 2282948); conditions: HepG2 ISRE cis-reporter (Attagene), mRNA transcription readout; actives raise or lower the signal
# Summary of the method: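 Signal reflects induction or loss of ISRE-linked reporter mRNA in transiently transfected HepG2 cells after a 24 h treatment, detected by fluorescent RT-PCR fragments on capillary electrophoresis and normalised to DMSO.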
# [18] = ATG_Sox_CIS: Attagene CIS-FACTORIAL HepG2 Assay for human SRY-box transcription factor (SOX) (AID 2282960); conditions: HepG2 Attagene cis-factorial SOX reporter, mRNA; actives raise or lower the signal
# Summary of the method: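 Using transiently transfected HepG2 cells, reporter transcription driven by cis elements was assessed 24 h after dosing. Signal was fluorescence of capillary-separated RT-PCR products, with DMSO defining baseline activity.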
# [19] = ATG_PPRE_CIS: Attagene CIS-FACTORIAL HepG2 Assay for human Peroxisome Proliferator-activated Response Element (PPRE) (AID 2282958); conditions: HepG2 PPRE cis-element reporter, Attagene transcription factor profiling; actives raise or lower the signal
# Summary of the method: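 After human HepG2 hepatoma cells were transiently transfected with cis-promoter reporter constructs, they were exposed to test chemicals for 24 hours. Reporter RNA was then reverse-transcribed, PCR-amplified, FAM-labeled, HpaI-digested and quantified by capillary electrophoresis.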
structure (smiles),measurement,setting,value
CC(C)(C)OOC(C)(C)CCC(C)(C)OOC(C)(C)C,outcome,[1],inactive
same,outcome,[2],inactive
same,outcome,[3],inactive
same,outcome,[4],inactive
same,outcome,[5],inactive
same,outcome,[6],inactive
same,outcome,[7],inactive
same,outcome,[8],inactive
same,outcome,[9],inactive
same,AC50,[10],8.34 µM (active)
same,outcome,[11],inactive
same,AC50,[12],177 µM (active)
same,AC50,[13],38 µM (active)
same,outcome,[14],inactive
same,outcome,[15],inactive
same,outcome,[16],inactive
Cc1ccc(N)cc1,outcome,[17],inactive
same,outcome,[2],inactive
same,outcome,[3],inactive
same,outcome,[4],inactive
same,outcome,[5],inactive
same,outcome,[6],inactive
same,outcome,[7],inactive
same,outcome,[8],inactive
same,outcome,[9],inactive
same,outcome,[10],inactive
same,outcome,[11],inactive
same,outcome,[12],inactive
same,outcome,[13],inactive
same,outcome,[14],inactive
same,outcome,[15],inactive
same,outcome,[16],inactive
C=CCc1ccc2c(c1)OCO2,outcome,[2],inactive
same,outcome,[3],inactive
same,outcome,[4],inactive
same,outcome,[5],inactive
same,outcome,[6],inactive
same,outcome,[7],inactive
same,outcome,[8],inactive
same,outcome,[9],inactive
same,outcome,[10],inactive
same,outcome,[11],inactive
same,outcome,[18],inactive
same,outcome,[12],inactive
same,outcome,[13],inactive
same,outcome,[14],inactive
same,outcome,[15],inactive
C[N+](C)(C)CC1CO1 (configuration not stated),outcome,[2],inactive
same,outcome,[3],inactive
same,outcome,[4],inactive
same,outcome,[5],inactive
same,outcome,[6],inactive
same,outcome,[7],inactive
same,outcome,[9],inactive
same,outcome,[10],inactive
same,outcome,[19],inactive
same,outcome,[11],inactive
same,outcome,[18],inactive
same,outcome,[12],inactive
same,outcome,[13],inactive
same,outcome,[14],inactive
same,outcome,[15],inactive
same,outcome,[16],inactive
CC(O)CCO (configuration not stated),outcome,[2],inactive
same,outcome,[4],inactive
same,outcome,[5],inactive
same,outcome,[6],inactive
same,outcome,[7],inactive
same,outcome,[8],inactive
same,outcome,[9],inactive
same,AC50,[10],27 µM (active)
same,outcome,[11],inactive
same,outcome,[12],inactive
same,outcome,[13],inactive
same,outcome,[14],inactive
same,outcome,[15],inactive
Nc1cc(Cl)cc(C(=O)O)c1Cl,outcome,[2],inactive
same,outcome,[3],inactive
same,outcome,[4],inactive
same,outcome,[5],inactive
same,outcome,[6],inactive
same,outcome,[7],inactive
same,outcome,[8],inactive
same,outcome,[9],inactive
same,AC50,[10],65 µM (active)
same,outcome,[11],inactive
same,outcome,[12],inactive
same,outcome,[13],inactive
same,outcome,[14],inactive
same,outcome,[15],inactive
same,outcome,[16],inactive
COc1cc(C=O)cc2c1[C@H](COC(N)=O)[C@]1(OC(C)=O)ON2C[C@H]2[C@@H]1N2C(C)=O,outcome,[2],inactive
same,outcome,[3],inactive
same,AC50,[4],155 nM (active)
same,AC50,[5],9.05 µM (active)
same,AC50,[6],8.4 µM (active)
same,outcome,[7],inactive
same,outcome,[8],inactive
same,outcome,[9],inactive
same,AC50,[10],8.47 µM (active)
same,outcome,[19],inactive
same,outcome,[11],inactive
same,outcome,[18],inactive
same,outcome,[12],inactive
same,outcome,[13],inactive
same,AC50,[14],33.4 µM (active)
same,AC50,[15],96.5 nM (active)
